Laboratory results: PubChem BioAssay
Values joined by “and” are separate entries in the source; they are usually repeats but may differ in a detail not shown here. Equal values may be shown once. Active and inactive are the calls of the source.

How the values were obtained:
[1] = binders of probe aFSTL3 on microarray, primary screen, stem cell growth factor project, biochemical, small-molecule microarray, fluorescence 635/667 (AID 1064); details: higher = more signal;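 also: measures binding of the biotinylated anti-FSTL3 antibody to printed compounds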
[2] = binders from COS7 lysate, DM2A8 probe, primary screen, torsin A project, cell lysate, small-molecule microarray, fluorescence 635/667 (AID 1065); details: higher = more signal, COS7 lysate expressing mutant human TOR1A
[3] = binders of probe aFGF2 on microarray, primary screen, stem cell growth factor project, biochemical, small-molecule microarray, fluorescence 635/667 (AID 1067); details: higher = more signal;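 also: measures binding of biotinylated aFGF2 protein to printed compounds on slides; z-score merges feature fluorescence and signal-to-noise across triplicate slides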
[4] = binders of probe aFGF10 on microarray, primary screen, stem cell growth factor project, biochemical, small-molecule microarray, fluorescence 635/667 (AID 1071); details: higher = more signal;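 also: score merges 667 nm spot intensity and signal to noise from triplicate slides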
[5] = molecular target: Neurogenic locus notch homolog protein 2 (Homo sapiens) (UniProt Q04721); experiment: Notch2 binders on small-molecule microarrays, primary screen, biochemical, small-molecule microarray, 635 nm fluorescence, stem cell growth factors (AID 1073); details: Notch2 binding, higher = more signal
[6] = molecular target: Pro-neuregulin-1, membrane-bound isoform (Homo sapiens) (UniProt Q02297); experiment: NRG1 binders on small-molecule microarrays, primary screen, psychiatric disease protein project, biochemical, small-molecule microarray, fluorescence 635/667 (AID 1075); details: NRG1 binding, 635 nm fluorescence, higher = more signal;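 also: score combines 667 nm spot fluorescence with signal to noise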
[7] = test system: Neuregulin-1 EGF-like domain; experiment: binders of neuregulin-1 EGF-like domain, primary screen, biochemical, small-molecule microarray, 635 nm fluorescence (AID 1081); details: small-molecule microarray binding, higher = more signal;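 also: binding of the protein to compounds printed on small-molecule microarray slides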
[8] = FRG1 promoter luciferase signal modulators, primary screen, FRG1 inhibition for FSHD, cell-based, C2C12 myotubes, firefly/Renilla luciferase, luminescence (AID 1084); details: higher = more signal, called active from +8 up or from −8 down
[9] = binders of probe aFST on microarray, primary screen, stem cell growth factor project, biochemical, small-molecule microarray, fluorescence 635/667 (AID 1086); details: higher = more signal;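 also: score merges 667 nm fluorescence with signal-to-noise of each printed compound spot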
[10] = binders of probe aHhip on microarray, primary screen, stem cell growth factor project, biochemical, small-molecule microarray, fluorescence 635/667 (AID 1087); details: higher = more signal;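 also: score merges spot fluorescence at 667nm with spot signal to noise ratio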

Sequence of Neurogenic locus notch homolog protein 2 (Homo sapiens) (Q04721 whole entry, looked up, canonical isoform): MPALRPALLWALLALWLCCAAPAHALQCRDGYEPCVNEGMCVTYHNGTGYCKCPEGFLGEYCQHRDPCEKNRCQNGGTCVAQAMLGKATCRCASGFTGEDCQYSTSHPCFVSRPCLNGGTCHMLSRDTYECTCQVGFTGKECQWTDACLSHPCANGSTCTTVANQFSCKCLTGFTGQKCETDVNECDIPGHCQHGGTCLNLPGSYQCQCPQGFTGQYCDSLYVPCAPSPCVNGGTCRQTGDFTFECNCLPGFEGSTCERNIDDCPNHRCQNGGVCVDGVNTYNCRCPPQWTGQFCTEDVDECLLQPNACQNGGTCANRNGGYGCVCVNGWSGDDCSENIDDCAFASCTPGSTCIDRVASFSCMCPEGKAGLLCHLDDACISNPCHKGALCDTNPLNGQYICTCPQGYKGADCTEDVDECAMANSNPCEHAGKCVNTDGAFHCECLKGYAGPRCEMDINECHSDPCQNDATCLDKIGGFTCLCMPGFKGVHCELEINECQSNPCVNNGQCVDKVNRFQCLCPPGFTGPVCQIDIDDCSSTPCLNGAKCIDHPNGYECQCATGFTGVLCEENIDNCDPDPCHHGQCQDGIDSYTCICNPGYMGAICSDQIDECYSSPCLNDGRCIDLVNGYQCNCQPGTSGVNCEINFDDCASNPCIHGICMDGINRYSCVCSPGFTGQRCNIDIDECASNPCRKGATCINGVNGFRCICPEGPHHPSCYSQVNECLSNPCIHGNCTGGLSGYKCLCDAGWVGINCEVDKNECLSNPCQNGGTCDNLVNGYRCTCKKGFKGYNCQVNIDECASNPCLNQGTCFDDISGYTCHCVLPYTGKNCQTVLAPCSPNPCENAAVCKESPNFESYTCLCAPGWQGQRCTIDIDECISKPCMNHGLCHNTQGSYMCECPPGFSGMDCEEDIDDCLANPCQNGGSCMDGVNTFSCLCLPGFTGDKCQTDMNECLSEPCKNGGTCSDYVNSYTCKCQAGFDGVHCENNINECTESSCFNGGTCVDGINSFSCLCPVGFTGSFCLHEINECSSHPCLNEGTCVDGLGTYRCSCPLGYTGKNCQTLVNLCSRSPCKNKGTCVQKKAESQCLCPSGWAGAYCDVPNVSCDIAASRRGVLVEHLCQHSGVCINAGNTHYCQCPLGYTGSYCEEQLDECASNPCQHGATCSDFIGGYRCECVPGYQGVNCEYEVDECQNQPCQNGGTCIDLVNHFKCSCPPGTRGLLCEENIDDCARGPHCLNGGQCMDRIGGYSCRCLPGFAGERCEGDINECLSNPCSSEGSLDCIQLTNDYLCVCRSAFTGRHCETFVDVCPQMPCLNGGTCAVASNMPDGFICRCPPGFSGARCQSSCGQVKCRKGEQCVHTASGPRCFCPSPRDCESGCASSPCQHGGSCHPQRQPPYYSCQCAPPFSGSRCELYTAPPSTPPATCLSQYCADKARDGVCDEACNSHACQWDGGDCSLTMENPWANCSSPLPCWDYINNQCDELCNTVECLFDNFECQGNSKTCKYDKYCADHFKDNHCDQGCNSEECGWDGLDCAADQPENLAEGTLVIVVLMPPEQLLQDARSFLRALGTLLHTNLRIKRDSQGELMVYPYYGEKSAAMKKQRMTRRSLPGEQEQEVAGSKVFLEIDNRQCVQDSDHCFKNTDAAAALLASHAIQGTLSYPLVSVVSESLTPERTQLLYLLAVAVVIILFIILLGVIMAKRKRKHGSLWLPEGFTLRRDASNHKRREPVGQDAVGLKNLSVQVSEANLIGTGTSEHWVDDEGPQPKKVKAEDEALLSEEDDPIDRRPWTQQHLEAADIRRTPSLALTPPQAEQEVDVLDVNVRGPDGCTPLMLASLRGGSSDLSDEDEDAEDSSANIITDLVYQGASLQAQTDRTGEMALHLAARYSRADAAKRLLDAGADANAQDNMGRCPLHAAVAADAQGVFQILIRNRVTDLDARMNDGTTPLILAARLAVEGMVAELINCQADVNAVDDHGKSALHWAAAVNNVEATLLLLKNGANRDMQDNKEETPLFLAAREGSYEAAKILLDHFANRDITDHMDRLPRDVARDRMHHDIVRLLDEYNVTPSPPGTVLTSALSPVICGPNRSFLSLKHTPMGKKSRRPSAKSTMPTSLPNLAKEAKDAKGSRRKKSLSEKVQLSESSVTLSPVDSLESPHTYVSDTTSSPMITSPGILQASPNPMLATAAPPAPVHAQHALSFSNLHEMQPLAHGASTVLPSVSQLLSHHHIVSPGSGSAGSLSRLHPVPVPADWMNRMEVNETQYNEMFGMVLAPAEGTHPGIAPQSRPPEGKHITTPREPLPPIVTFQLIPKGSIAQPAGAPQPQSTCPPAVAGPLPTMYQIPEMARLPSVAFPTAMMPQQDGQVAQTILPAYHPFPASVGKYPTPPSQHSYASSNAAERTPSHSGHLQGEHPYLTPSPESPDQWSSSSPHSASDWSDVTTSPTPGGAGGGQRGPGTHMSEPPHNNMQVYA
Sequence of Pro-neuregulin-1, membrane-bound isoform (Homo sapiens) (Q02297 whole entry, looked up, the tested form may be a part, canonical isoform): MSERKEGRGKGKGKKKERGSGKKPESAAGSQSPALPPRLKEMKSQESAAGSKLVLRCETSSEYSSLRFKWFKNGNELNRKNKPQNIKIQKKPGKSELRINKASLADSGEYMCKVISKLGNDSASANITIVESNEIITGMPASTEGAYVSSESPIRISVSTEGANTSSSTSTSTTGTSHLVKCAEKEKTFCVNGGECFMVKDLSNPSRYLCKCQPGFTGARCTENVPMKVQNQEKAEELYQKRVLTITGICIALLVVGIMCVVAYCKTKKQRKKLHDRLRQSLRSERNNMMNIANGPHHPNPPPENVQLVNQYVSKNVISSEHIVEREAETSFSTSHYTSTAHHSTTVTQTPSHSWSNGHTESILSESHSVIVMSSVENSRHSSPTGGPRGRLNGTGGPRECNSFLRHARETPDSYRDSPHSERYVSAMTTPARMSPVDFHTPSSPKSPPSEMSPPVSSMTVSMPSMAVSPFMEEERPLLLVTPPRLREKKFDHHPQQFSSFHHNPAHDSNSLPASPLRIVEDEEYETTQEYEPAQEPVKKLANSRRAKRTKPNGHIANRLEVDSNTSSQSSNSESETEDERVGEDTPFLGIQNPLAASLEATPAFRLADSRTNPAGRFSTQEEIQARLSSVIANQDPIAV

Compound	composite z-score [1]	composite z-score [2]	composite z-score [3]	composite z-score [4]	composite z-score [5]	composite z-score [6]	composite z-score [7]	z-score [8]	composite z-score [9]	composite z-score [10]
Cc1ccc(S(=O)(=O)OC[C@@H]2CN3[C@@H](CC[C@@H](C)[C@@H]3c3ccc(Br)cc3)C(=O)O2)cc1	-0.14 and -0.482	0.299 and 0.063	-0.0502 and 0.0062	0.251 and 0.369	0.246 and 0.663	0.311 and 0.0379	0.168 and 1.07	0.472 (inactive) and -0.0959 (inactive)	0.447 and 0.166	0.21 and 0.268
CO[C@@H]1C=CCC(=O)N2CCC[C@H]2C(=O)OC[C@H](C)C(=O)OC[C@H]1C	-0.368	1.3	-0.0676	0.0525	-0.244	-0.226	1.07	0.0531 (inactive)	0.191	0.501
CCN1C(=O)[C@H]2[C@H]3[C@H](O)[C@H](O)CC(=NOC[C@@H](O)COCc4ccco4)[C@@H]3CC[C@H]2C1=O	-0.841 and -0.446	2.37 and 0.0438	-0.235 and -0.132	-0.507 and 0.352	-0.413 and -0.498	-0.538 and -0.26	0.837 and 1.12	0.235 (inactive) and 0.417 (inactive)	-0.104 and -0.45	-0.0645 and 0.154
O=C(NN=C1C[C@@H](O)[C@@H](O)[C@@H]2[C@@H]3C(=O)N(Cc4ccc5c(c4)OCO5)C(=O)[C@@H]3CC[C@H]12)OCc1ccccc1	-0.196	1.64	-0.025	-0.348	0.64	-1.21	-1.43	-0.0282 (inactive)	0.965	-0.387
C[C@@H]1CN2[C@@H](CC[C@@H](C)[C@@H]2c2ccc(Br)cc2)C(=O)O1	-0.267 and -0.0033	-0.0199 and 0.174	-0.116 and -0.0583	0.215 and 0.604	0.275 and 0.18	-0.368 and 0.158	-0.704 and -0.829	-0.735 (inactive) and -1.38 (inactive)	-0.145 and 0.0701	-0.0994 and -0.274
CO[C@@H]1COC(=O)CC=C[C@H](C)[C@@H](NS(=O)(=O)c2ccc(C)cc2)COC(=O)CC=C[C@@H]1C	-0.226 and -0.425	0.711 and 1.44	-0.234 and -0.127	0.433 and -0.153	0.671 and -0.333	0.0292 and -0.476	0.628 and 0.956	0.994 (inactive) and 0.445 (inactive)	0.0151 and 0.106	0.113 and -0.0391
C=CCN(C(=O)C(c1cccs1)N(C(=O)/C=C\C(=O)O)c1c(Cl)cccc1CO)c1ccc(OC)cc1 (stereo not given)	1.98 and 1.01	-0.781 and -0.551	-0.228 and -0.0608	-1.56 and -0.737	-1.87 and -1.28	1.04 and -0.796	0.782 and 0.0793	0.284 (inactive) and 0.649 (inactive)	-1 and -0.362	-0.164 and -0.229
CO[C@H]1COC(=O)CC=C[C@H](C)[C@H](OC)COC(=O)[C@@H](C)COC(=O)CC=C[C@@H]1C	-0.62 and -0.66	0.767 and 1.26	-0.14 and -0.143	-0.0016 and 0.149	-0.178 and 0.182	-0.73 and -0.518	-0.104 and 0.0825	-0.407 (inactive) and -1.3 (inactive)	-0.0446 and -0.0435	-0.261 and -0.0645
O=C1[C@H]2[C@H]3[C@H](O)[C@H](O)CC(=NOCc4ccccc4)[C@H]3CC[C@H]2C(=O)N1Cc1ccccc1	-0.51	0.887	-0.109	0.186	0.189	-0.226	-0.263	0.224 (inactive)	0.223	-0.274
C=CCN(CCCC)C(=O)C1N(C(C)(C)CO)C(=O)C2C(C(=O)O)C3C=CC21O3 (stereo not given)	0.501 and 0.858	-0.796 and -1.83	-0.249 and -0.252	-1.94 and -1.01	-1.33 and -1.67	1.06 and -1.21	0.111 and -0.645	1.4 (inactive) and 0.963 (inactive)	-1.12 and -0.587	-0.204 and -0.0645
C=C(C)C(=O)OC[C@@H]1CN2[C@@H](CC[C@@H](C)[C@@H]2c2ccc(Br)cc2)C(=O)O1	-0.577	-0.275	-0.083	0.733	0.636	0.776	1.1	-0.889 (inactive)	0.129	-0.0645
C#CCCCON=C1C[C@@H](O)[C@@H](O)[C@@H]2[C@@H]3C(=O)N(C4CCCCC4)C(=O)[C@@H]3CC[C@H]12	-0.283	0.145	-0.0423	0.612	0.784	0.717	0.793	-0.298 (inactive)	0.346	-0.0994
C=C[C@@H](C)[C@H](O)c1ccc(O)c2ccccc12	-0.0835 and 0.0226	0.0628 and -0.136	-0.182 and -0.24	-0.455 and -0.788	-0.889 and -2.07	-0.0351 and -0.653	-0.728 and -0.279	-0.431 (inactive) and 0.2 (inactive)	-0.938 and -1.14	0.0373 and -0.261
C=CCN(CCCCC)C(=O)C(c1cccs1)N(C(=O)/C=C\C(=O)O)c1ccc(CCO)cc1 (stereo not given)	0.786 and 0.657	-1.96 and -1.13	-0.182 and -0.201	-0.507 and -1.34	-1.77 and -0.81	0.279 and -0.706	1.53 and 1.51	0.349 (inactive) and 0.348 (inactive)	-0.713 and -0.498	0.106 and -0.274
